An excerpt weighted towards active compounds, which were near 18% of everything screened.
TDP1 cell noCPT: qHTS for Inhibitors of human tyrosyl-DNA phosphodiesterase 1 (TDP1): qHTS in cells in absence of CPT. DT40 Tdp1-/- hTDP1 cells, no CPT, ATP luminescence, 48 h. Potency, µM (top dose mostly 46.2 µM), without a hit: at the highest dose activity change, negative = growth inhibition, usual class: inhibitors. actives 15% (n = 420,000); note: potency is the fitted concentration of half-maximal effect; nearly all actives have a fitted effect of over 55% in size
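Chicken DT40 Tdp1-/- cells complemented with human TDP1, screened without camptothecin (DMSO vehicle only), 400 cells/well. Compounds pin-transferred, cells incubated at 37 °C for at least 48 hr. Growth read as ATP-dependent luminescence (CellTiter-Glo, 30 min at RT).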
LDHA inh: LDHA (human) enzyme inhibition. activity change, % (values are at about 110 or 230 µM). AID 1347041. actives 0.15% (n = 480,000). purified LDHA, NADH/diaphorase-resazurin fluorescence; hits give low values. P00338; in the data active = activity change below about -30%; inconclusive = mostly about -25% to -30%;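 note: plate controls were DMSO wells for no effect and wells without enzyme for full effect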
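Enzyme activity of human lactate dehydrogenase 5 (2 nM; 0.06 mM NADH, 0.2 mM pyruvate, 5 min, RT) is measured via a resazurin/diaphorase fluorescence readout of residual NADH.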
IL-1B inflam inh: inflammasome signaling inhibition, IL-1 beta readout | THP-1 LPS/ATP IL-1B secretion, AlphaLISA, 16 h; hits give low values | AID 743279 | actives 4.7% (n = 360,000) | activity change, % at 57.5 µM; in the data active = activity change below about -50%; inconclusive = mostly about -30% to -49%
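THP-1 cells pretreated 1 hr with compounds (up to 57.5 uM final), then stimulated with LPS (250 ng/mL final) plus ATP (1.25 mM final); secreted IL-1B measured by AlphaLISA after 16 hr, decreased signal indicating inhibition.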
DT40 TDP1 CPT: growth inhibition of DT40 Tdp1-/-;hTDP1 cells with camptothecin (screen for TDP1 inhibitors); chicken DT40 Tdp1-/-;hTDP1 cells + 20 nM CPT, ATP luminescence, 48 h; Potency, µM (doses to about 46.2 µM), for inactives: at the top dose activity change, negative = growth inhibition, hits mostly inhibitors; actives 12% (n = 420,000); note: potency is the fitted concentration of half-maximal effect; nearly all actives have a fitted effect of over 55% in size
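Cell growth measured by CellTiter-Glo luminescence after a minimum 48 h, 37 C compound exposure with 20 nM CPT in Tdp1-knockout DT40 cells stably expressing hTDP1, seeded 400/well; qHTS titration format.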
RORg inh: blocks mouse ROR gamma transcriptional activity. Drosophila S2 Gal4-RORgamma UAS-luciferase reporter, 20 h. Potency, µM (doses to about 53.6 µM), without a hit: at the highest dose activity change, negative = inhibition, usual class: inhibitors. actives 5.4% (n = 310,000). AID 2551; note: potency is the fitted concentration of half-maximal effect; nearly all actives have a fitted effect of over 60% in size
Target sequence (P51450 whole entry, looked up, the tested form may be a part): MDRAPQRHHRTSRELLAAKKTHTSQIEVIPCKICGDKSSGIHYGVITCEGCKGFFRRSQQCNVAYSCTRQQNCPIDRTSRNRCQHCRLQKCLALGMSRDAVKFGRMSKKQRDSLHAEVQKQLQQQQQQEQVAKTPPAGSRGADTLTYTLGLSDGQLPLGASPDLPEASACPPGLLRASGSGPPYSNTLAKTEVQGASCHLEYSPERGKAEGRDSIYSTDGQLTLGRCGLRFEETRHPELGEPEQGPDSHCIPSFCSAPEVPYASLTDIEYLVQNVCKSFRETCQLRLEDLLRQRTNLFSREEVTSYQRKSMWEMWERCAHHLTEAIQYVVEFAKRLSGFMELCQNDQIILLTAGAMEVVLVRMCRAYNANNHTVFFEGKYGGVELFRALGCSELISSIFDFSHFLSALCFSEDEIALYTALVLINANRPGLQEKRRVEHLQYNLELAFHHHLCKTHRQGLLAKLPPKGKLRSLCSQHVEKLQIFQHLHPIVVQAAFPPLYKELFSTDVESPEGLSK
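In this cell-based reporter format, copper sulfate (700 uM final) drives Gal4–ROR gamma fusion expression from a metallothionein promoter in Drosophila Schneider cells; compounds preincubated 1 hr, reporter read after 20 hr at ambient temperature.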
VP16 counter: Gal4-VP16 reporter inhibition counter-screen | Drosophila S2 Gal4-VP16 UAS-luciferase, luminescence, 20 h | Potency, µM (doses to about 53.6 µM), inactives show top-dose activity, negative = inhibition, hits mostly inhibitors | actives 3.5% (n = 310,000);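 note: Gal4-VP16 expression switched on by copper sulfate through the metallothionein promoter; potency is the fitted concentration of half-maximal effect; nearly all actives have a fitted effect of over 50% in size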
Active calls of the source: *; ? = inconclusive; . = no result given; [ ] = another dose, or the depositor's remark. Unless noted, calls come from the whole dose curve; as a rule, active = well fitted curve in the direction sought with a large enough effect; inconclusive = small, poorly fitted or top-dose-only effect, or another doubt; inactive = no such curve, though single readings can be large; an effect the other way counts as inactive or inconclusive. Unless noted, % is set by controls: 0 for no effect and ±100 for the full control effect.

SMILES	TDP1 cell noCPT	LDHA inh	IL-1B inflam inh	DT40 TDP1 CPT	RORg inh	VP16 counter
CCN(c1ccccc1)S(=O)(=O)c1ccc(C(=O)Nc2ccccn2)cc1	?	2	-3	21µM*	.	.
CC(CNC(=O)Cn1cc(C(N)=O)c2ccccc21)c1ccccc1 (stereo unspecified)	.	-3	.	.	.	.
Cc1ccc(C(O)CNC(=O)Nc2c(C)cccc2C)cc1 (stereo unspecified)	.	0	.	.	.	.
Cc1[nH]c(SCC(=O)Nc2cccc(S(=O)(=O)N3CCCC3)c2)nc1Cc1ccccc1	.	10	.	.	.	.
CCOc1cc(Br)ccc1S(=O)(=O)N1CC(C)OC(C)C1 (stereo unspecified)	?	2	9	26µM*	22%	-4%
O=C(CCCN1C(=O)/C(=C\c2cccs2)SC1=S)NNC(=O)c1cccnc1	-21%	0	-2	-18%	5.6µM*	?
CCOc1cc(/C=C(\C#N)c2nc3ccccc3[nH]2)ccc1OCc1ccccc1	.	5	.	.	.	.
Cc1cc(C(=O)CSc2nc(N)cc(N)n2)c(C)n1CCc1ccc(F)cc1	?	1	-66*	?	-5%	-8%
Cn1c(=O)c2c(ncn2CCC(=O)Nc2c(Cl)cccc2Cl)n(C)c1=O	.	-3	.	.	.	.
CC(NC(=O)c1ccccc1)c1nc2ccccc2n1Cc1ccc(Cl)cc1 (stereo unspecified)	-26%	2	.	-20%	.	.
COc1ccc(CSCCc2n[nH]c(=S)n2-c2ccccc2)cc1C	?	-2	31	?	?	-8%
Oc1ccc(N=Nc2ccc(Br)cc2)c(O)c1	23µM*	-3	72	26µM*	?	?
COc1ccc(-c2nc(CSCC(=O)NCC(C)C)co2)cc1	.	0	.	.	.	.
CCCn1c(C(C)Nc2nc(-c3ccc(C)cc3)cs2)nc2ccccc21 (stereo unspecified)	?	1	9	?	5.6µM*	18µM*
Cc1ccccc1NC(=O)c1ccc2ccccc2c1	-10%	-6	-4	-17%	36%	-1%
Cc1ccc2c(c1)c1c(n2CC(O)Cn2c(C)nc3ccccc32)/C(=N\O)CCC1 (stereo unspecified)	23µM*	-1	-3	23µM*	-7%	-4%[0.365 µM]
C=CC1=CCN(S(=O)C(C)(C)C)[C@@H]1CCO (stereo partly specified)	-14%	7	6	-16%	.	.
COc1cnc(-c2ccccn2)nc1Sc1ccc(Cl)cc1	1.5µM*	2	33	1.3µM*	5.6µM*	5.6µM*
Cc1ccc(S(=O)(=O)Nc2ccc3c(c2)C(=O)N([C@@H](C)CO)C[C@@H](C)[C@@H](CN(C)C(=O)NC2CCCCC2)OCCCC[C@H](C)O3)cc1	-16%	-2	-16	0%	.	.
C=CCn1c(Cc2cccs2)nnc1SCC(=O)Nc1cc(OC)cc(OC)c1	16µM*	-4	-15	?	43%	3%
Cc1cccc(NC(=S)Nc2cccc3ccccc23)c1	-10%	4	20	?	7.1µM*	8.9µM*
CN(C)CCCn1c(COc2ccc3cc(Br)ccc3c2)n[nH]c1=S	.	8	.	.	.	.
